From PubChem BioAssay AID1159580 (chemical genetic matrix, 2015)
Where “and” joins values, the source holds several entries; their conditions need not be identical. Equal entries are not always repeated. Hit rate of the full screen: of about 5,500 compounds, about 2,000 (36%) were called active. Inconclusive results (about 18%) are left out. Cut-off read from the data, not from the text of the source: active = normalized growth mostly below about 0.91 (no sharp cut-off); inconclusive = no clear call, values can overlap the other calls; inactive = mostly above about 0.92. The list shows a part of the results.

Test: chemical genetic growth profiling, strain panel (AID 1159580);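 note: tested at 20 µM; growth read once vehicle control cultures reached saturation at 30 °C; 1 = growth at the plate median or of vehicle wells; lower values mean less growth of the strain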
Conditions: S. cerevisiae deletion strains, growth OD
[1] = locus YAL013W, strain DEP1, stronger effect = lower value
[2] = locus YGR229C, strain SMI1, stronger effect = lower value
[3] = locus YJR075W, strain HOC1, stronger effect = lower value
[4] = locus YMR307W, strain GAS1, stronger effect = lower value
[5] = locus YPL055C, strain LGE1, stronger effect = lower value
[6] = locus YPL241C, strain CIN2, stronger effect = lower value

Measured: normalized growth

N[C@@H](Cc1ccc(O)c(I)c1)C(=O)O
inactive: [1] 0.997 | locus YAL040C, strain CLN3, stronger effect = lower value 0.991 | locus YCL061C, strain MRC1 (second series), stronger effect = lower value 1 | locus YDR363W, strain ESC2, stronger effect = lower value 1.01 | locus YER002W, strain NOP16, stronger effect = lower value 1.02 | locus YGR078C, strain PAC10, stronger effect = lower value 1.01 | [2] 1.01 | [3] 0.991 | [4] 0.992 | locus YNL153C, strain GIM3, stronger effect = lower value 1 | locus YNL175C, strain NOP13, stronger effect = lower value 1 | locus YNL197C, strain WHI3, stronger effect = lower value 0.997 | locus YNL224C, strain SQS1, stronger effect = lower value 1.01 | locus YOR083W, strain WHI5 (second series), stronger effect = lower value 1.02 | [5] 0.979 | [6] 0.993

NC(Cc1ccc(F)cc1)C(=O)O (stereo not drawn)
inactive: [1] 1.01 | locus YAL021C, strain ccr4, stronger effect = lower value 0.987 | locus YAL026C, strain drs2, stronger effect = lower value 1.03 | locus YAL030W, strain snc1, stronger effect = lower value 1.01 | locus YBL061C, strain skt5, stronger effect = lower value 1.03 | locus YBR009C, strain hhf1, stronger effect = lower value 1.03 | locus YBR021W, strain FUR4, stronger effect = lower value 0.99 | locus YBR023C, strain chs3, stronger effect = lower value 1.01 | locus YBR171W, strain sec66, stronger effect = lower value 1.03 | locus YBR229C, strain ROT2, stronger effect = lower value 1.01 | locus YBR231C, strain swc5, stronger effect = lower value 1.02 | locus YCL011C, strain gbp2, stronger effect = lower value 1.02 | locus YCL016C, strain dcc1, stronger effect = lower value 1.01 | locus YCL029C, strain bik1, stronger effect = lower value 1.03 | locus YCL061C, strain MRC1, stronger effect = lower value 1.01 | locus YCL069W, strain vba3, stronger effect = lower value 1.01 | locus YCR088W, strain abp1, stronger effect = lower value 1.02 | locus YDL005C, strain med2, stronger effect = lower value 1.01 | locus YDL035C, strain GPR1, stronger effect = lower value 1.01 | locus YDL040C, strain nat1, stronger effect = lower value 1 | locus YDL074C, strain BRE1, stronger effect = lower value 1.01 | locus YDL101C, strain DUN1, stronger effect = lower value 1.01 | locus YDL134C, strain PPH21, stronger effect = lower value 1.01 | locus YDL185W, strain tfp1, stronger effect = lower value 1.03 | locus YDL192W, strain arf1, stronger effect = lower value 1.02 | locus YDR001C, strain nth1, stronger effect = lower value 1.01 | locus YDR069C, strain doa4, stronger effect = lower value 1.02 | locus YDR101C, strain arx1, stronger effect = lower value 1.04 | locus YDR137W, strain rgp1, stronger effect = lower value 0.994 | locus YDR150W, strain NUM1, stronger effect = lower value 0.997 | locus YDR159W, strain sac3, stronger effect = lower value 1.02 | locus YDR162C, strain NBP2, stronger effect = lower value 1.02 | locus YDR195W, strain ref2 1.04 | locus YDR297W, strain sur2, stronger effect = lower value 1.02 | locus YDR318W, strain mcm21, stronger effect = lower value 1.02 | locus YDR334W, strain swr1, stronger effect = lower value 1.02 | locus YDR335W, strain msn5, stronger effect = lower value 1.02 | locus YDR388W, stronger effect = lower value 1.03 | locus YDR392W, strain spt3, stronger effect = lower value 0.923 | locus YDR502C, strain sam2, stronger effect = lower value 1.02 | locus YEL003W, strain gim4, stronger effect = lower value 1.02 | locus YEL037C, strain rad23, stronger effect = lower value 1.01 | locus YEL061C, strain CIN8 (second series), stronger effect = lower value 1.02 | locus YEL061C, strain CIN8, stronger effect = lower value 1 | locus YER015W, strain faa2, stronger effect = lower value 1.02 | locus YER016W, strain bim1, stronger effect = lower value 1.02 | locus YER110C, stronger effect = lower value 1.04 | locus YER111C, strain swi4, stronger effect = lower value 1.03 | locus YER155C, strain BEM2 (second series), stronger effect = lower value 1.04 | locus YER155C, strain BEM2, stronger effect = lower value 1 | locus YER167W, strain BCK2, stronger effect = lower value 1 | locus YFR010W, strain ubp6, stronger effect = lower value 1.01 | locus YGL078C, strain dbp3, stronger effect = lower value 1.02 | locus YGL086W, strain mad1, stronger effect = lower value 1 | locus YGL167C, strain pmr1, stronger effect = lower value 1.02 | locus YGL173C, strain kem1, stronger effect = lower value 1.02 | locus YGL227W, strain vid30, stronger effect = lower value 1.02 | locus YGL240W, strain doc1, stronger effect = lower value 1.03 | locus YGL248W, strain PDE1, stronger effect = lower value 1.02 | locus YGL253W, strain hxk2, stronger effect = lower value 1.04 | locus YGR135W, strain pre9, stronger effect = lower value 1.02 | [2] 0.992 | locus YGR252W, strain gcn5, stronger effect = lower value 1.06 | locus YHR013C, strain ard1, stronger effect = lower value 1.01 | locus YHR027C, strain rpn1, stronger effect = lower value 1.01 | locus YHR030C, strain SLT2, stronger effect = lower value 1.01 and 1.02 | locus YHR079C, strain IRE1 (second series), stronger effect = lower value 1.03 | locus YHR079C, strain IRE1, stronger effect = lower value 1.02 | locus YHR094C, strain hxt1, stronger effect = lower value 1.02 | locus YHR129C, strain ARP1, stronger effect = lower value 1.01 | locus YHR142W, strain chs7, stronger effect = lower value 0.996 | locus YHR200W, strain rpn10, stronger effect = lower value 1.02 | locus YIL066C, strain RNR3, stronger effect = lower value 1.01 | locus YIL073C, strain SPO22, stronger effect = lower value 1.09 | locus YIL125W, strain kgd1, stronger effect = lower value 1.02 | locus YIR030C, strain dcg1, stronger effect = lower value 1.02 | locus YJL092W, strain hpr5, stronger effect = lower value 1.02 | locus YJL095W, strain BCK1 (second series), stronger effect = lower value 1.01 | locus YJL095W, strain BCK1, stronger effect = lower value 1.02 and 1.03 | locus YJL115W, strain asf1, stronger effect = lower value 1.01 | locus YJL129C, strain trk1, stronger effect = lower value 1.01 | locus YJL134W, strain LCB3, stronger effect = lower value 1 | locus YJL154C, strain vps35, stronger effect = lower value 1.01 | locus YJL164C, strain tpk1, stronger effect = lower value 0.966 | locus YJL166W, strain qcr8, stronger effect = lower value 1 | locus YJL168C, strain set2, stronger effect = lower value 1.01 | locus YJL187C, strain SWE1 (second series), stronger effect = lower value 1.03 | locus YJL187C, strain SWE1, stronger effect = lower value 1.02 | locus YJR043C, strain POL32, stronger effect = lower value 1 | locus YJR066W, strain TOR1, stronger effect = lower value 1 | [3] 1.01 | locus YKL009W, strain mrt4, stronger effect = lower value 1 | locus YKL068W, stronger effect = lower value 1.01 | locus YKL085W, strain MDH1 (second series), stronger effect = lower value 1.02 | locus YKL085W, strain MDH1, stronger effect = lower value 1.02 | locus YKL160W, strain elf1, stronger effect = lower value 0.99 | locus YKR001C, strain vps1, stronger effect = lower value 1.01 | locus YKR026C, strain gcn3, stronger effect = lower value 1.03 | locus YKR091W, strain srl3, stronger effect = lower value 1.02 | locus YLL001W, strain dnm1, stronger effect = lower value 1 | locus YLL026W, stronger effect = lower value 1.01 | locus YLL041C, strain sdh2, stronger effect = lower value 1.01 | locus YLR027C, strain aat2, stronger effect = lower value 1.01 | locus YLR039C, strain RIC1, stronger effect = lower value 1.04 | locus YLR058C, strain SHM2, stronger effect = lower value 1.02 | locus YLR102C, strain apc9, stronger effect = lower value 1.03 | locus YLR113W, strain HOG1, stronger effect = lower value 1.03 | locus YLR221C, strain rsa3, stronger effect = lower value 0.993 | locus YLR258W, strain gsy2, stronger effect = lower value 1.02 | locus YLR262C, strain YPT6 (second series), stronger effect = lower value 0.997 | locus YLR262C, strain YPT6, stronger effect = lower value 1.06 | locus YLR268W, strain sec22, stronger effect = lower value 1.03 | locus YLR320W, strain mms22, stronger effect = lower value 1.02 | locus YLR330W, strain CHS5, stronger effect = lower value 1.01 | locus YLR342W, strain FKS1 (second series), stronger effect = lower value 0.979 | locus YLR342W, strain FKS1, stronger effect = lower value 1.02 | locus YLR357W, strain rsc2, stronger effect = lower value 1.01 | locus YLR370C, strain arc18, stronger effect = lower value 1.02 | locus YLR371W, strain rom2, stronger effect = lower value 1.02 | locus YLR384C, strain iki3, stronger effect = lower value 1.02 | locus YLR418C, strain cdc73, stronger effect = lower value 1.02 | locus YML016C, strain PPZ1, stronger effect = lower value 1 | locus YML032C, strain rad52, stronger effect = lower value 1.03 | locus YML120C, strain ndi1, stronger effect = lower value 1.01 | locus YML124C, strain tub3, stronger effect = lower value 1.02 | locus YMR058W, strain fet3, stronger effect = lower value 1.02 | locus YMR078C, strain ctf18, stronger effect = lower value 1.04 | locus YMR125W, strain sto1, stronger effect = lower value 1.04 | locus YMR129W, stronger effect = lower value 1.01 | locus YMR205C, strain PFK2, stronger effect = lower value 1.02 | locus YMR223W, strain ubp8, stronger effect = lower value 1.02 | locus YMR231W, strain pep5, stronger effect = lower value 1.02 | locus YMR263W, strain SAP30, stronger effect = lower value 1.01 | [4] 1.05 | locus YNL067W, strain RPL9B, stronger effect = lower value 1.03 | locus YNL071W, strain lat1, stronger effect = lower value 1 | locus YNL128W, strain TEP1, stronger effect = lower value 1.04 | locus YNL183C, strain NPR1, stronger effect = lower value 0.969 | locus YNL209W, strain ssb2, stronger effect = lower value 1.02 | locus YNL233W, strain BNI4, stronger effect = lower value 1.02 | locus YNL248C, strain rpa49, stronger effect = lower value 0.982 | locus YNL250W, strain rad50, stronger effect = lower value 1.02 | locus YNL271C, strain bni1, stronger effect = lower value 1.04 | locus YNL298W, strain CLA4, stronger effect = lower value 1.02 | locus YNL307C, strain MCK1, stronger effect = lower value 1.03 | locus YNL322C, strain KRE1 (second series), stronger effect = lower value 1.01 | locus YNR049C, strain mso1, stronger effect = lower value 1.04 | locus YNR052C, strain pop2, stronger effect = lower value 1.02 | locus YOL012C, strain htz1 1.76 | locus YOL147C, strain pex11, stronger effect = lower value 1.03 | locus YOR001W, strain rrp6, stronger effect = lower value 1.01 | locus YOR061W, strain CKA2, stronger effect = lower value 1.02 | locus YOR069W, strain VPS5, stronger effect = lower value 1 | locus YOR070C, strain gyp1, stronger effect = lower value 1.01 | locus YOR080W, strain dia2, stronger effect = lower value 1.02 | locus YOR083W, strain WHI5, stronger effect = lower value 0.985 | locus YOR106W, strain vam3, stronger effect = lower value 0.992 | locus YOR136W, strain idh2, stronger effect = lower value 1.05 | locus YOR144C, strain elg1, stronger effect = lower value 1.02 | locus YOR184W, strain ser1, stronger effect = lower value 1.04 | locus YOR231W, strain MKK1, stronger effect = lower value 1.05 | locus YOR265W, strain rbl2, stronger effect = lower value 1.01 | locus YOR270C, strain vph1, stronger effect = lower value 1.02 | locus YOR290C, strain snf2, stronger effect = lower value 0.998 | locus YOR316C, strain cot1, stronger effect = lower value 1.02 | locus YPL051W, strain arl3, stronger effect = lower value 0.998 | [5] 1.02 | locus YPL078C, strain atp4, stronger effect = lower value 0.988 | locus YPL106C, strain sse1, stronger effect = lower value 1.02 | locus YPL240C, strain hsp82, stronger effect = lower value 1.03 | [6] 1 | locus YPL256C, strain CLN2, stronger effect = lower value 1.02 | locus YPR119W, strain clb2, stronger effect = lower value 1.02 | locus YPR141C, strain kar3, stronger effect = lower value 1.03 | locus YPR163C, strain tif3, stronger effect = lower value 1.04 | locus YPR167C, strain met16, stronger effect = lower value 1.03 | strain wtn01, stronger effect = lower value 1.03
